PubChem BioAssay AID1476 (National Center for Advancing Translational Sciences (NCATS), 2009)
In all, about 200,000 compounds went through this assay and about 4,500 (2.2%) were called active. Not shown: some 12% with an inconclusive outcome. Shown is part of a subset that was picked to be rich in actives. Values without a mark were called inactive. Calls follow the shape of the dose curve; as a rule, active = well fitted inhibition curve with a large enough effect; inconclusive = small, poorly fitted or top-dose-only effect, or effect the other way; inactive = flat fitted curve, though single readings scatter.

Biological target: Cruzipain (Trypanosoma cruzi) (UniProt P25779)
Assay: qHTS Assay for Promiscuous and Specific Inhibitors of Cruzain (without detergent); also: nearly all actives have a fitted effect of over 40% in size;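 as to max response, negative = inhibition: plate controls were enzyme without inhibitor for no effect and buffer without enzyme for full effect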
Settings: purified cruzain, Z-FR-AMC fluorescence, no detergent
Procedure, shortened: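 Purified cruzain at 1.5 nM, pre-incubated 15 min with compound at room temperature in 100 mM sodium acetate pH 5.5, 5 mM DTT, 0.00005% Triton X-100. Reaction started with 2 uM Z-FR-AMC; AMC fluorescence increase over 60 s gives rate.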
Potency is read from the fitted curve at half-maximal effect.

Sequence of Cruzipain (Trypanosoma cruzi) (P25779 123-467 limits assumed): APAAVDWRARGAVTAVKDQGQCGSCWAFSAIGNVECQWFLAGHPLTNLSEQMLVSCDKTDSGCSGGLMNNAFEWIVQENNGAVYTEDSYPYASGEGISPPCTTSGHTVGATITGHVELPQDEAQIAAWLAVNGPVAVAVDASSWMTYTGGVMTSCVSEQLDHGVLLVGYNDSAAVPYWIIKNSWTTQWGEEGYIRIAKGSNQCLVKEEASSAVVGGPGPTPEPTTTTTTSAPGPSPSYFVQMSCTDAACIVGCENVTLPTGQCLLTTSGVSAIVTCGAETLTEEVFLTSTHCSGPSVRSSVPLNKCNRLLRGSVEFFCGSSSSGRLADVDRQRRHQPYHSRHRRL

SMILES | max response, negative = inhibition | Potency
COc1ccc2cc(CNc3ccc(OC)c(OC)c3)c(=O)n(CC(=O)Nc3ccccc3F)c2c1 | 13.9% | 
CCOc1ccc(CNC(=O)c2cc(-c3ccc(Cl)s3)nc3ccccc23)cc1 | -5.14% | 
Cc1ccc2nc(NC(=O)c3nc(SCc4ccccc4F)ncc3Cl)sc2c1 | 16.1% | 
CCOc1cccc(C(=O)Nc2nnc(S(=O)(=O)N(C)c3ccc(C)cc3)s2)c1 | -15.4% | 
Cc1cccc(Cn2c(=O)n(CCC(=O)NCCc3ccc(Cl)cc3)c(=O)c3sccc32)c1 | 0.837% | 
COc1ccc(-c2c(C)nn3c(N4CCC(C(=O)NCCC(C)C)CC4)cc(C)nc23)cc1OC | 4.69% | 
Cc1ccc2c(c1)N(C(=O)CCC(=O)NCc1ccccc1F)CC(C)O2 (stereo not given) | 2.02% | 
Cc1cccc(NC(=O)c2nnn(CC(=O)Nc3ccc(C(C)C)cc3)c2N)c1C |  | 20 µM (active)
COc1ccc(Cn2ccnc2SCC(=O)NCc2ccco2)cc1 | -5.79% | 
Cc1ccccc1C(=O)NNC(=O)CN1C(=O)c2ccccc2C1=O | -8.81% | 
Cc1ccc(Cc2cnc(NC(=O)/C(C#N)=C/c3ccc(-c4cccc([N+](=O)[O-])c4)o3)s2)cc1 |  | 3.16 µM (active)
CC(C)CNS(=O)(=O)c1ccc(OCC(=O)Nc2ccc3c(c2)OCO3)c(Cl)c1 | -2.91% | 
CCC(=O)N1c2ccccc2CC1C(=O)N1CCN(c2ccccc2)CC1 (stereo not given) | 7.34% | 
COC(=O)c1c(-c2cccs2)csc1NC(=O)CSc1ncnc2sc(C)c(C)c12 |  | 6.31 µM (active)
COc1ccc(NC(=O)CN2C(=O)COc3ccc(S(=O)(=O)N4CCOCC4)cc32)cc1 | 4.14% | 
CN1c2ccc(Cl)cc2-c2nc(SCC(=O)Nc3cc(F)ccc3F)ncc2S1(=O)=O |  | 12.6 µM (active)
CCC1=Nc2cc(C(=O)NCC(C)c3ccccc3)ccc2Sc2ccc(C)cc21 (stereo not given) |  | 12.6 µM (active)
COc1ccc([N+](=O)[O-])cc1C1NN=C(c2cccc3ccccc23)S1 (stereo not given) |  | 7.94 µM (active)
O=C1Nc2ccccc2C12Nc1ccccc1S2 (stereo not given) |  | 25.1 µM (active)
CC(C)C12CN3CC(C(C)C)(CN(C1)C3c1ccc(OCc3ccccc3)cc1)C2=O (stereo not given) | 10.1% | 
CCOC(=O)c1c(NC(=S)Nc2ccccc2C)sc2c1CCC2 | -25.8% | 
O=C1/C(=C/c2ccc3c(c2)OCO3)CCC/C1=C\c1ccc2c(c1)OCO2 | -11.7% | 
Cc1ccc(OCCSc2nc(C)c(Cc3ccccc3)c(=O)[nH]2)cc1 | -1.11% | 

SMILES | max response, negative = inhibition | Potency
COc1ccc(CCNC(=O)CCCn2c(=O)c3ccccc3n(Cc3ccc(C)cc3)c2=O)cc1OC | -4.62% | 
CC1(C)CC(=O)c2c(n(S(=O)(=O)c3ccccc3)c3ccc(NS(=O)(=O)c4ccccc4)cc23)C1 |  | 31.6 µM (active)
COc1ccccc1N1CCN(C(=O)Cn2nnc(-c3cccs3)n2)CC1 | -5.5% | 
Cc1cc(C)c(NC(=O)CS(=O)CC(=O)Nc2cccnc2)c(C)c1 (stereo not given) | -6.14% | 
CCCCC(=O)Nc1nc(C)c(-c2csc(Nc3ccc(Cl)cc3)n2)s1 |  | 7.94 µM (active)
CCOC(=O)N1CCN(Cc2oc(CO)cc(=O)c2O)CC1 |  | 1.58 µM (active)
Brc1ccc(-c2csc(N/N=C/c3ccc4c(c3)OCO4)n2)cc1 |  | 10 µM (active)
Cc1cc(C(=O)N/N=C/c2ccc(O)c([N+](=O)[O-])c2)c(C)n1-c1ccc(F)cc1 |  | 10 µM (active)
N#Cc1ccc(-c2ccc(F)cc2)nc1Sc1ccccc1 | -27.2% | 
Cc1cccc(C)c1NC(=O)CSc1ccc([N+](=O)[O-])cn1 | -1.59% | 
CCOc1ccc(N(CC)S(=O)(=O)N2CCCC(C(=O)Nc3ccc(C(C)=O)cc3)C2)cc1 (stereo not given) | -0.766% | 
O=C(NCc1ccccn1)c1cc(-c2ccccc2Cl)on1 | -2.8% | 
CCN(CC)CCNC(=O)c1cc2c(=O)oc3ccc(C)cc3c2s1 | -5.21% | 
Cc1ccc(-c2nn(-c3ccccc3)cc2/C=N/NC(=O)c2ccc3c(c2)OCO3)cc1 |  | 25.1 µM (active)
COc1ccc2[nH]c(C)c(CCN(Cc3cccs3)C(=S)Nc3ccccc3OC)c2c1 |  | 15.8 µM (active)
Cc1nnc(NC(=O)/C=C/c2ccco2)s1 | -4.39% | 
O=C(Nc1nc2ccc(F)cc2s1)c1nc(SCc2ccccc2F)ncc1Cl | 1.9% | 
Cn1c(=O)cc(OCC(=O)N2CCN(c3ccccc3)CC2)c2ccccc21 | 3.14% | 
Cc1cccc(-c2nc(SCc3ccc(Br)cc3)n3[nH]c(=O)cc3n2)c1 | -2.63% | 
N#C/C(=C1\CCCN1)c1nc(-c2ccccc2)cs1 | -17.6% | 
Cc1ccc(-n2c(C)cc(/C=N\NC(=O)CC(=O)NC(C)C)c2C)cc1 | -4.29% | 
CCc1ccc(S(=O)(=O)n2ccnc2)cc1 | 3.23% | 
CCOC(=O)c1cc2sccc2n1Cc1ccc(C#N)cc1 | -11.1% | 

SMILES | max response, negative = inhibition | Potency
CCC(C)Nc1oc(-c2ccc(COc3ccc(Cl)cc3)o2)nc1C#N (stereo not given) | 2.48% | 
Cc1cccc(CNC(=O)c2cnc3sc(N4CCCCC4)nn3c2=O)c1 | 13.2% | 
Cc1cccc(-n2c(C)cc(/C=N/NC(N)=S)c2C)c1 | -26.1% | 
COc1cc(C(=O)NCC(c2ccc(Cl)cc2)N2CCOCC2)cc(OC)c1OC (stereo not given) | 9.67% | 
O=C(COc1ccccc1F)OCc1cc(=O)n2nc(C3CCCCC3)sc2n1 | -11.4% | 
Cc1ccc(C(=O)Nc2c(C(=O)NC(C)(C)C)oc3ccccc23)cc1 | 11.2% | 
COc1ccc(CCNC(=O)CCCn2c(=O)c3ccccc3n(Cc3ccc(F)cc3Cl)c2=O)cc1OC | 13.2% | 
CCOC(=O)c1c(NC(=O)c2ccc(S(=O)(=O)N(CC)CC)cc2)sc2c1CCCCC2 | 8.24% | 
CCOc1cccc(C(=O)Nc2nnc(-c3cccs3)s2)c1 |  | 15.8 µM (active)
COc1ccc(-c2nc3c4ccccc4n(CC(=O)Nc4ccc(C(C)=O)cc4)c(=O)n3n2)cc1 | 12.6% | 
CCC(=O)N1CCc2cc(Br)cc(S(=O)(=O)NCc3ccc(Cl)cc3)c21 | 5.32% | 
CCNc1ncc2ncc(=O)n(CCc3ccccc3)c2n1 | 5.65% | 
O=C(Nc1ccc(O)c(-c2nc3ccccc3o2)c1)c1ccc(-c2cccc(Cl)c2)o1 | 1.11% | 
CCOCCn1ccc2c(OCC(=O)NCc3ccc(C)cc3)cccc2c1=O | 4.16% | 
CCc1c(C)sc(NC(=O)C2c3ccccc3Oc3ccccc32)c1C(=O)OC(C)C | -24.3% | 
CC(C)(C)c1ccc(C(=O)NCC(=O)OCN2C(=O)c3ccccc3C2=O)cc1 | 8.73% | 
O=C(CC1(O)C(=O)N(CN2CCOCC2)c2ccccc21)c1ccccc1 (stereo not given) | 2.42% | 
COc1ccc(Br)cc1C1CC(=O)Nc2c1c(C)nn2-c1nc(C)cc(C)n1 (stereo not given) | 3.34% | 
O=C(NCc1ccco1)c1cc2sccc2n1Cc1ccc(F)cc1 | -11.7% | 
COc1ccc(C)cc1NC(=O)C(Sc1ccccc1)c1ccccc1 (stereo not given) | -12.8% | 
c1ccc2cc3c(NCCN4CCOCC4)ccnc3cc2c1 |  | 25.1 µM (active)
Oc1ccc(O)c2c(O)cccc12 |  | 12.6 µM (active)
Cc1ccc(-n2ncc(C(=O)N(C)Cc3ccccc3)c2-n2cccc2)cc1 | 19.8% | 

SMILES | max response, negative = inhibition | Potency
O=C(COC(=O)/C(=C/c1cccs1)c1cccs1)NCc1ccccc1Cl | 3.79% | 
Cc1ccc(S(=O)(=O)c2nc(-c3cccs3)oc2N2CCCCC2)cc1 | 3.47% | 
COc1cc(C(CC(=O)NCCC(C)C)N2Cc3ccccc3C2=O)cc(OC)c1OC (stereo not given) | 2.58% | 
CCC(=O)N1CCc2cc(S(=O)(=O)NC(C(=O)NCCc3ccc(C)cc3)C(C)C)ccc21 (stereo not given) | -12.9% | 
Cc1ccc(OCCCC(=O)Nc2ccc(N3CCOCC3)cc2)cc1 | -0.526% | 
COc1ccc(S(=O)(=O)N2CCN(c3ncnc4c(-c5ccccc5)nsc34)CC2)cc1 |  | 20 µM (active)
CCOC(=O)c1c(C)oc2nc(C)nc(N(CC(C)C)CC(C)C)c12 | -3.29% | 
Cc1nn(-c2ccc(N3CCCCC3)nn2)c(C)c1CCC(=O)NCc1ccccc1F | -5.41% | 
COc1ccc(S(=O)(=O)c2c(Nc3cccc(Cl)c3)sc(C(=O)c3ccccc3)c2N)cc1 |  | 3.98 µM (active)
CN(C)c1ccc(-n2cccc2/C=N/n2cnnc2)cc1 | -10.4% | 
CCOC(=O)c1c(NC(=O)c2ccc(Br)o2)sc2c1CCCC2 | -20.9% | 
CCN(CC)c1nn2c(=O)c(C(=O)NCCc3ccccc3)cnc2s1 | -4.42% | 
O=C(NCCc1csc(-c2ccc(C(F)(F)F)cc2)n1)C(=O)Nc1ccc(F)c(Cl)c1 | -2.67% | 
Cc1ccc(NC(=O)C2CCCN2S(=O)(=O)c2cccc3cccnc23)c(C)c1 (stereo not given) | -5.43% | 
Cc1cccc(C(=O)Nc2ccc(-c3nc4ncccc4o3)cc2C)c1 | -6.61% | 
O=C(CSc1nc(Nc2ccc(F)c(F)c2)c2ccccc2n1)c1ccc(Cl)cc1 | -24.6% | 
CCCCN1C(=O)c2[nH]nc(-c3ccccc3O)c2C1c1cccc(OCc2ccccc2)c1 (stereo not given) | -70.8% | 
Cc1ccc2c(c1)c1c(c(=O)n(-c3ccccc3)c(=O)n1CC(=O)c1ccc(Cl)cc1)n2C | 12.5% | 
CS(=O)(=O)c1ccc(-c2nnc(NC(=O)c3ccc4c(c3)OCCO4)o2)cc1 | 0.217% | 
COc1ccccc1CNC(=O)CCCCn1c(=O)c2ccccc2n(CC(=O)Nc2cc(Cl)ccc2C)c1=O | -2.88% | 
O=C(CCS(=O)(=O)c1ccccc1)N(Cc1cccnc1)c1nc2c(F)cccc2s1 | 15.4% | 
